# Hits are enriched below; roughly 7.5% of the tested compounds scored in any of these assays.
# SMN2 splice up: qHTS Assay for Enhancers of SMN2 Splice Variant Expression. Potency, µM (top dose mostly 46.1 µM), without a hit: at the top dose activity change, positive = activation, hits mostly activators. actives 2.8% (n = 210,000). HEK293 SMN2-luciferase splicing reporter, luminescence, 30-36 h; also: % of control where 0% means no effect; nearly all actives have a fitted effect of over 55% in size
#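 HEK293 cells carry an SMN2 minigene-luciferase reporter in which exon 7 inclusion puts luciferase in frame. Cells were seeded at 2000 cells/well, attached for 10-12 hours, then exposed to compounds for 30-36 hours at 37C before ONE-Glo luminescence.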
# NPC1 prom act: qHTS Assay for NPC1 Promoter Activators; Huh7 NPC1 promoter luciferase reporter, 24 h; Potency, µM (doses to about 9.22 µM), for inactives: at the highest dose activation, actives largely listed as activators; actives 2.4% (n = 320,000); also: % of control where 0% means no effect; nearly all actives have a fitted effect of over 60% in size
#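 Quantitative HTS used a cell-based reporter: Huh7 cells stably bearing the NPC1 promoter upstream of luciferase were treated with compounds for 24 h, and promoter activation was read as luminescence.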
# KinaseGlo FLuc: Counterscreen for Luciferase (Kinase-Glo TM) Inhibition; Luciferin 4-monooxygenase (Photuris pensylvanica), Q27757; Kinase-Glo luciferase, ATP luminescence, 8 min; Potency, µM (doses to about 38.3 µM), inactives show at the highest dose activity change, negative = inhibition, most hits filed as inhibitors; actives 0.28% (n = 200,000); AID 1379, 2008; also: % is scaled to controls: 0 for no effect and ±100 for the full control effect; nearly all actives have a fitted effect of over 60% in size
#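 Kinase-Glo luciferase light output from ATP and luciferin was measured with 10 uM ATP, within the enzyme's linear range. Buffer: 50 mM imidazole pH 7.2, 50 mM KCl, 7 mM MgCl2, 0.01% Tween 20, 0.05% BSA; luminescence read after 8 min at ambient temperature.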
# ELG1 genotoxic: qHTS screen for small molecules that induce genotoxicity in human embryonic kidney (HEK293T) cells expressing luciferase-tagged ELG1; HEK293T ELG1-luciferase reporter, luminescence, 16 h; actives 1.3% (n = 330,000); Potency, µM (series often up to 46 µM), without a hit: at the top dose activity change, positive = activation, actives largely listed as activators; AID 504466, 2011; also: % of control where 0% means no effect; nearly all actives have a fitted effect of over 60% in size
#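 Cells (2,000/well) expressing the ELG1-luciferase fusion are dosed by pin tool and kept 16 hr at 37 °C, 5% CO2. Signal comes from ONE-Glo luciferase reagent after 30 min at room temperature.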
# Rab9 prom act: qHTS Assay for Rab9 Promoter Activators; Huh7 Rab9 promoter-luciferase reporter, luminescence, 24 h; Potency, µM (doses to about 9.22 µM), for inactives: at the top dose activation, negative = inhibition, hits mostly activators; actives 2.8% (n = 320,000); AID 485297, 2010; also: % of control where 0% means no effect; nearly all actives have a fitted effect of over 60% in size
#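 Luciferase signal after 10 min detection reagent at ambient indicates Rab9 promoter upregulation; stably transfected Huh7 cells were treated 24 h with compound in DMSO at 37 °C, 5% CO2.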
# FLuc counter: qHTS profiling assay for firefly luciferase inhibitor/activator using purifed enzyme and Km concentrations of substrates (counterscreen for miR-21 project); Potency, µM (series often up to 57.5 µM), inactives show at the highest dose activity change, negative = inhibition, usual class: inhibitors; purified FLuc, Km substrates, luminescence inhibition; actives 6.9% (n = 360,000);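 also: plate controls were vehicle for no effect and reference inhibitor for full effect; nearly all actives have a fitted effect of over 55% in size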
# Target sequence (P08659 whole entry, looked up): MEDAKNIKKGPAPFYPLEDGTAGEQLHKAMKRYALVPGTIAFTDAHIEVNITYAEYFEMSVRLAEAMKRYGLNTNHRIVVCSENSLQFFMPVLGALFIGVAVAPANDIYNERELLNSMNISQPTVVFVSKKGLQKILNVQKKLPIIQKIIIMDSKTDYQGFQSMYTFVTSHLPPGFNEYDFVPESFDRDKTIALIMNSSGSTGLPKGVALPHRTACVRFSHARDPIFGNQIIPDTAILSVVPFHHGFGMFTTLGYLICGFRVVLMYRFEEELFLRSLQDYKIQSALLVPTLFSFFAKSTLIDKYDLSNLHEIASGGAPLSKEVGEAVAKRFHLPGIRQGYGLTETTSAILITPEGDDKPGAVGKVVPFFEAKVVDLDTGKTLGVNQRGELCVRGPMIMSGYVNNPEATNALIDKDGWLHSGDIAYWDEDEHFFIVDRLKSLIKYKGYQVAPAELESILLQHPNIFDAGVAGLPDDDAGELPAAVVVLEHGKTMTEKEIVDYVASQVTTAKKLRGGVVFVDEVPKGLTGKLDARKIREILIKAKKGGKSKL
#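 Purified P. pyralis luciferase, 10 nM final, with Km-level 10 uM D-luciferin and 10 uM ATP in 50 mM Tris acetate pH 7.5, 10 mM Mg acetate, 0.01% Tween-20, 0.05% BSA; 6-point qHTS titration about 60 µM downward; luminescence read.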
# Active calls of the source: *; ? = inconclusive; nt = no result shown; [ ] = dose if it differs, or a comment. Calls follow the shape of the dose curve; as a rule, active = well fitted curve in the direction sought with a large enough effect; inconclusive = small, poorly fitted or top-dose-only effect, or another doubt; inactive = no such curve, though single readings can be large; an effect the other way counts as inactive or inconclusive. Potency is read from the fitted curve at half-maximal effect.
SMILES,SMN2 splice up,NPC1 prom act,KinaseGlo FLuc,ELG1 genotoxic,Rab9 prom act,FLuc counter
CC1(C)Oc2ccc(NC(=O)C3COc4ccccc4O3)cc2O1 (stereo not given),-23%,1.6µM*,-22%,?,0.5µM*,1.9µM*
COc1ccc(C(=O)Nc2ccc3ccccc3c2)c(OC)c1,nt,3.5µM*,nt,2.1µM*,?,0.85µM*
O=[N+]([O-])c1ccc(N/N=C/c2ccc(OCc3cccc4ccccc34)cc2)nc1,-20%,21%,0%,21µM*,-2%,2%
CCOC(=O)Cc1cc(=O)n2[nH]cc(-c3cccc(Br)c3)c2n1,nt,0%,2%,-12%,-8%,?
COc1ccc(S(=O)(=O)N2CCOCC2)cc1NC(=O)COc1ccc(C(C)=O)cc1OC,nt,-3%,nt,-2%,-4%,-2%
O=C(Nc1ccc(Cl)cc1)N1CCN(c2ccccc2)CC1,-4%,4%,-1%,-2%,11%,?
Cc1ccnc(NC(=O)c2ccc(Cl)c(S(=O)(=O)N3CCCCC3)c2)c1,nt,4%,nt,-2%,13%,nt
O=C(NCC1CCCO1)c1ccccc1-c1nc(-c2ccccc2F)no1 (stereo not given),nt,3%,nt,1%,-3%,?
COc1ccccc1CN=c1c([N+](=O)[O-])nn(-c2ccc3c(c2)OCCO3)n1O,?,25%,2%,?,?,?
Oc1nc(Nc2ccc(Cl)cc2Cl)sc1/C=C1\C=Nc2ccccc21,3.2µM*,1%,-1%,-3%,-6%,-10%
CCOc1ccccc1C1C(C(=O)Nc2ccccc2)=C(C)Nc2nc(SCC(=O)c3ccc(C)cc3)nn21 (stereo not given),nt,nt,nt,nt,nt,-1%
O=C(c1cc2c(s1)-c1ccccc1OC2)N1CCc2ccccc2C1,20µM*,11%,2%,17%,21%,?
CCOc1ccc(/C=N/Nc2ccccn2)cc1OC,14µM*,?,-4%,21µM*,2.8µM*,5.4µM*
O=S(=O)(Cc1ccc(Cl)cc1)c1ncc(CO)n1Cc1ccccc1,-21%,-7%,-1%,-9%,0%,-2%
O=c1cc(CSc2nnc(Nc3ccccc3)s2)nc2sccn12,?,7%,-4%,-13%,-5%,-10%
O=C(CCS(=O)(=O)c1ccccc1)Nc1cccc(-c2nc3ccccc3s2)c1,-111%,?,-12%,?,?,6.7µM*
COc1cccc(OC(=O)CSc2nnc(-c3ccc4c(c3)OCO4)o2)c1,nt,nt,nt,nt,nt,-5%
O=C(Nc1cccc(Cl)c1)c1ccncc1,?,-4%,-3%,4%,-4%,-13%
Cc1ccc(/C=C2/SC(=O)NC2=S)o1,-4%,-2%,-2%,0%,-1%,27µM*
Cc1csc(NC(=O)/C=C/c2ccc3c(c2)OCO3)n1,13µM*,-1%,-6%,2.9µM*,?,0.95µM*
Cc1cccc(Nc2nc(-c3ccccc3)c(C(=O)Nc3cccnc3)s2)c1,-92%,8%,5%,-6%,20%,17µM*
O=C(NC(=S)NCCO)c1sc2ccccc2c1Cl,13µM*,?,-2%,?,2.8µM*,6µM*
Fc1ccccc1COc1ccc(/C=N/n2cnnc2)cc1,-10%,14%,-2%,3%,-2%,-19%
O=c1c2ccccc2oc2cc(NCCCN3CCOCC3)ccc12,nt,4µM*,nt,?,3.5µM*,11µM*

# High-throughput results as filed in PubChem.
